PubChem BioAssay AID651636 (Sanford-Burnham Center for Chemical Genomics, 2012)
Among all 360,000 compounds or so, about 3,000 (0.83%) were called active. No stated cut-off is given here; in the data, active means inhibition above about 38%; inactive means the rest. The sample as a whole holds a higher share of actives than the screen did.

What follows are compounds tested against G-protein coupled receptor 183 (Homo sapiens) (UniProt P32249) (assay: blockers of oxysterol-driven EBI2 arrestin signaling – cell-based, luminescence, 7a,25-OHC stimulation, uHTS, primary screen (AID 651636;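 further: enzyme fragment complementation signal reports receptor beta-arrestin coupling in cells; 0% = agonist plus DMSO wells and 100% = wells without agonist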)). Details: EBI2 beta-arrestin recruitment, 7a,25-OHC stimulated, at 5 µM, active compounds read high.
Chain of G-protein coupled receptor 183 (Homo sapiens) (P32249 whole entry, looked up, the tested form may be a part): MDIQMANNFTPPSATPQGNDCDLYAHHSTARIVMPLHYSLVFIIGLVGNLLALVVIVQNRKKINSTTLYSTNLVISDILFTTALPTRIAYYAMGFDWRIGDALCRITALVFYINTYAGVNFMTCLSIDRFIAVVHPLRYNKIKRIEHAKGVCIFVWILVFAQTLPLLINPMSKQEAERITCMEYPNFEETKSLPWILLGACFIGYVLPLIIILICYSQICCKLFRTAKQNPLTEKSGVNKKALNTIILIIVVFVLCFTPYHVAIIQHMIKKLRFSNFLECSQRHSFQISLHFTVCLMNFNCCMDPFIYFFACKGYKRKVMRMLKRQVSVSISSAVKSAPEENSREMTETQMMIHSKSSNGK

Structure (SMILES)	inhibition
CC(C)c1ccc(OCC(=O)N2CCCN(C)CC2)cc1	2.02% (inactive)
CCOP(=S)(OCC)C(O)CCCCCn1c(=O)c(F)cn(C2CCCO2)c1=O (stereo not given)	-1.97% (inactive)
COc1cccc(C(=O)N2C[C@H]3C[C@@H](C2)c2cccc(=O)n2C3)c1	-6.08% (inactive)
O=C(COc1ccc2ccccc2c1)N1CCN(Cc2ccncc2)CC1	66.2% (active)
O=C(Cc1ccccc1[N+](=O)[O-])N1CCN(Cc2ccc3c(c2)OCO3)CC1	5.95% (inactive)
CC[N+](CC)(CC)CCCCCCCCCC[N+](CC)(CC)CC	2.47% (inactive)
CC(=O)OC1C2(CC3N4C(=O)C5(CO)SSC4(CC31O)C(=O)N5C)OC(C)C(C)(C)C2=O (stereo not given)	94.4% (active)
CCC(=O)c1ccc(OCC(=O)N2CCN(CC(=O)Nc3ccc(C)cc3)CC2)cc1	6.66% (inactive)
O=C(CCC(=O)N1C[C@H]2C[C@@H](C1)c1cccc(=O)n1C2)NCc1ccccc1C(F)(F)F	-0.966% (inactive)
COC(=O)C1=C(c2ccc(OCc3ccccc3)cc2)C[C@@H]2CC[C@H]1N2C(=O)NCc1cccc(F)c1	64.5% (active)
COC(=O)C1=C(c2ccccc2OCc2ccccc2)C[C@@H]2CC[C@H]1N2C(=O)NCc1ccc(OC)cc1	26.2% (inactive)
C[C@H]1CN([C@@H](C)CO)C(=O)CCCn2nncc2CO[C@H]1CN(C)C(=O)Oc1cccc2ccccc12	-6.15% (inactive)
O=C(CN1CCCCC1)Nc1ccc(Br)cc1C(=O)c1ccccc1Cl	-11.6% (inactive)
COC(=O)C1=C(c2ccc(OCc3ccccc3)cc2)C[C@@H]2CC[C@H]1N2C(=O)NCc1ccc(Cl)cc1	22.1% (inactive)
CN(C)c1nc(N(C)C)nc(N(C#N)CCCl)n1	2.53% (inactive)
CCc1ccc(OCC(=O)N2CCN(CC(=O)Nc3ccccc3Cl)CC2)cc1	73.1% (active)
Cc1cc(C)c2c(c1)NP(=S)(c1ccccc1)N2 (stereo not given)	11.1% (inactive)
O=C1NC(=O)N(CCc2ccc(F)cc2)C(=O)/C1=C/C=C/c1ccccc1	58.5% (active)
CN(c1ccccc1)c1ccc([N+](=O)[O-])c2nonc12	1.86% (inactive)
CC(c1ccccc1)(c1ccccc1)c1ccncc1	11.4% (inactive)
COc1ccc(NC(=O)c2cn(CCC#N)nc2-c2ccc([N+](=O)[O-])cc2)cc1	-6.27% (inactive)
COC(=O)C1=C(c2cccc(OCc3ccccc3)c2)C[C@@H]2CC[C@H]1N2C(=O)NCc1ccc(Br)cc1	19% (inactive)
COC(=O)C1=C(c2ccc(F)cc2OCc2ccccc2)C[C@@H]2CC[C@H]1N2C(=O)NCc1ccc(OC)c(OC)c1	9.54% (inactive)
CC(C)(C)[C@]1(O)C[C@@H]2OC(=O)C[C@@]23C(=O)O[C@@H]2OC(=O)[C@H](O)[C@]213	-2.99% (inactive)
CC(=O)Nc1ccccc1C(=O)OCC(=O)c1cccc2ccccc12	12.7% (inactive)
